Screening data as filed in PubChem BioAssay.
Most compounds without a hit are left out; they make up all but 6.7% or so of the library.
Pf Dd2 inh: inhibitors of Plasmodium falciparum Dd2 growth | P. falciparum Dd2 growth, SYBR Green, 72 h; stronger effect = lower value | activity change, % at 10 µM | hit rate 2.3% among 94,000; in the data active = activity change below about -80%; inconclusive = no clear call, values can overlap the other calls
C diff HTS: inhibitors of Clostridium difficile growth; Clostridium difficile clinical isolate growth, OD600, 24 h; stronger effect = lower value; AID 1259249; hit rate 0.25% among 86,000; growth activity, negative = inhibition, % at 16 µg/mL (by protocol);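 active = mean growth activity at or below -80% and every replicate also at or below -80%; inconclusive = mean at or below -80% but some replicate above -80%; inactive = mean growth activity above -80%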;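 note: 0% = DMSO wells and -100% = levofloxacin 16 µg/mL wells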
T cruzi growth-1: blocks T. cruzi growth in NIH3T3 culture; T. cruzi beta-gal in NIH3T3, GalScreen luminescence, 90 h; hit rate 5.9% among 77,000; inhibition, % at 8.34 µM;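 active = mean inhibition above about 93%, with at least 55% of replicates each passing it, limit read from the data, passing the limit was not always enough; inconclusive = only one of those two conditions holds; inactive = neither condition holds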
T cruzi growth-2: blocks T. cruzi growth in NIH3T3 host cells; T. cruzi beta-gal in NIH3T3, GalScreen luminescence, 90 h; shares compounds with T cruzi growth-1; hit rate 72% among 5,600; inhibition, % at 8.35 µM;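 active = mean replicate inhibition above about 95% and at least 55% of replicates individually reaching it, limit read from the data; inconclusive = only one of the two criteria is met; inactive = neither criterion is met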
T cruzi growth-3: inhibitors of T. cruzi proliferation | shares compounds with T cruzi growth-1 | T. cruzi beta-gal in NIH3T3, GalScreen luminescence, 90 h | inhibition, % at 2.09 µM | hit rate 21% among 5,600 | AID 651740;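 active = mean inhibition above about 95%, with at least 55% of replicates also reaching it, limit read from the data; inconclusive = meets just one of the two conditions; inactive = meets neither condition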;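 note: plate controls were neutral control median for no effect and positive control median for full effect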
NIH3T3 tox: cytotoxicity in mouse NIH/3T3 fibroblasts | shares compounds with T cruzi growth-1 | NIH/3T3 viability, CellTiter-Glo ATP luminescence, 90 h | cytotoxicity (signal decrease), % at 8.35 µM | hit rate 14% among 5,600 | AID 651742;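 active = mean signal decrease across replicates above about 35% based on untreated-well scatter, with enough replicates individually passing, limit read from the data; inconclusive = no rule stated though some were filed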;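 note: 0% = median of neutral control wells and 100% = median of positive control wells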
NIH3T3 tox 2: NIH/3T3 (mouse) viability loss | shares compounds with T cruzi growth-1 | NIH/3T3 viability, CellTiter-Glo ATP luminescence, 90 h | inhibition, % at 24.9 µM | hit rate 56% among 5,600 | AID 651744;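 active = mean loss of cell viability signal at or above a set limit, and enough replicates individually reaching it; inconclusive = meets only the mean limit or only the replicate share; inactive = meets neither condition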;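 note: 0% = median of neutral control wells and 100% = median of positive control wells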
Numbers without * were called inactive; ? = inconclusive; nt = no result shown.

SMILES	Pf Dd2 inh	C diff HTS	T cruzi growth-1	T cruzi growth-2	T cruzi growth-3	NIH3T3 tox	NIH3T3 tox 2
COc1ccccc1-c1ccc([C@@H]2[C@@H](CO)N(C(=O)C3CC3)C23CN(C(C)=O)C3)cc1	-15	3	nt	nt	nt	nt	nt
C[C@@H]1CCCCO[C@H](CN(C)C(=O)NC2CCCCC2)[C@@H](C)CN([C@H](C)CO)C(=O)c2cc(NC(=O)Cc3ccccc3)ccc2O1	-41	-5	41	nt	nt	nt	nt
CNC(=O)C[C@@H]1CC[C@H]2[C@@H](COC[C@H](O)CN2C(=O)Nc2ccc(Cl)c(Cl)c2)O1	-4	-4	32	nt	nt	nt	nt
COc1cccc(S(=O)(=O)N(C)C[C@H]2Oc3ncc(-c4cccc(C(=O)N(C)C)c4)cc3C(=O)N([C@@H](C)CO)C[C@H]2C)c1	-21	-5	18	nt	nt	nt	nt
CO[C@@H]1CN(C)C(=O)c2cc(NC(=O)C3CC3)ccc2OC[C@H](C)N(Cc2cc(F)ccc2F)C[C@H]1C	-71	nt	109*	80	39	-2	-3
C[C@@H]1CN([C@H](C)CO)C(=O)c2cc(C#CC3CCCCC3)cnc2O[C@H]1CN(C)S(=O)(=O)c1cccc(F)c1	-22	14	nt	nt	nt	nt	nt
O=C(Nc1ccc(F)cc1)N[C@H]1CC[C@@H](CCn2cc(-c3ccccc3F)nn2)O[C@@H]1CO	nt	0	nt	nt	nt	nt	nt
CN1C(=O)c2cc(NS(C)(=O)=O)ccc2OC[C@@H]2O[C@H](CC(=O)NCc3ccc(-c4ccccc4)cc3)CC[C@@H]21	nt	3	-7	nt	nt	nt	nt
C[C@H](CO)N1C[C@H](C)[C@@H](CN(C)Cc2ccc(-c3ccccc3)cc2)Oc2ccc(NC(=O)CCN3CCOCC3)cc2CC1=O	-57	-3	99*	114*	54	13	105*
O=C(C[C@H]1CC[C@H]2[C@@H](COC[C@H](O)CN2Cc2cccc(C(F)(F)F)c2)O1)NCc1ccc(Cl)cc1	-14	34	128*	107*	54	25	?
C[C@H]1CN([C@@H](C)CO)S(=O)(=O)c2ccc(C#Cc3ccccc3)cc2O[C@@H]1CN(C)S(=O)(=O)c1cn(C)cn1	-87*	-9	?	112*	54	41*	36*
O=C(Nc1ccc(F)cc1)N1CCCCN2[C@H](C1)[C@@H](c1ccc(-c3ccncc3)cc1)[C@@H]2CO	-2	-4	67	nt	nt	nt	nt
C[C@@H]1CN([C@H](C)CO)C(=O)c2cc(C#CCN(C)C)cnc2O[C@@H]1CN(C)C(=O)c1ccc2c(c1)OCO2	7	-1	nt	nt	nt	nt	nt
C/C=C/c1ccc2c(c1)O[C@H](CN(C)C(=O)c1ccc3c(c1)OCO3)[C@H](C)CN([C@@H](C)CO)S2(=O)=O	-9	-4	77	nt	nt	nt	nt
C[C@@H]1CCCCO[C@H](CN(C)Cc2ccc(C(F)(F)F)cc2)[C@@H](C)CN([C@@H](C)CO)C(=O)c2cc(NC(=O)C3CCCCC3)ccc2O1	-85*	7	?	95*	108*	-2	27*
COc1ccccc1-c1ccc2c(c1)O[C@H](CN(C)C(=O)Nc1cccc(F)c1)[C@H](C)CN([C@H](C)CO)S2(=O)=O	-33	16	87	nt	nt	nt	nt
CN(C)C(=O)[C@@H]1[C@@H](CO)[C@@H]2Cn3c(ccc(C4=CCCC4)c3=O)[C@H]1N2CC1CCCC1	28	2	nt	nt	nt	nt	nt
C[C@@H]1CN([C@@H](C)CO)C(=O)c2cc(NS(=O)(=O)c3ccc(Cl)cc3)ccc2O[C@@H](C)CCCCO[C@@H]1CN(C)S(=O)(=O)c1ccc(Cl)cc1	-71	8	98*	101*	114*	-28	14
O=C(C[C@H]1CC[C@H]2[C@@H](COC[C@@H](O)CN2C(=O)Nc2ccc(Cl)c(Cl)c2)O1)NCc1ccccc1	1	nt	-4	nt	nt	nt	nt
C[C@H]1CCCCO[C@H](CN(C)C(=O)NC2CCCCC2)[C@@H](C)CN([C@@H](C)CO)C(=O)c2cc(NS(=O)(=O)c3cccs3)ccc2O1	-39	8	64	nt	nt	nt	nt
COc1ccc(NC(=O)N(C)C[C@H]2OCCCC[C@@H](C)Oc3ccc(NC(=O)Nc4cccc5ccccc45)cc3C(=O)N([C@H](C)CO)C[C@@H]2C)cc1	-78	6	-12	nt	nt	nt	nt
C[C@H](CO)N1C[C@H](C)[C@@H](CN(C)C(=O)Nc2ccc(C(F)(F)F)cc2)Oc2ccc(NC(=O)CCCCCC(=O)Nc3ccccc3N)cc2CC1=O	-75	-5	43	nt	nt	nt	nt
C[C@H](CO)N1C[C@H](C)[C@H](CN(C)Cc2ccccc2)Oc2ncc(C#Cc3cccnc3)cc2C1=O	-20	nt	101*	70	15	15	33
O=C(C[C@H]1C[C@H]2c3cc(NS(=O)(=O)c4ccccc4)ccc3O[C@H]2[C@@H](CO)O1)N1CCCCC1	-8	-3	39	nt	nt	nt	nt
C[C@@H]1CCCCO[C@@H](CN(C)Cc2ccccc2)[C@@H](C)CN([C@@H](C)CO)C(=O)c2cc(NS(=O)(=O)c3ccccc3)ccc2O1	-28	nt	-5	nt	nt	nt	nt
SMILES	Pf Dd2 inh	C diff HTS	T cruzi growth-1	T cruzi growth-2	T cruzi growth-3	NIH3T3 tox	NIH3T3 tox 2
COc1ccc(NC(=O)Nc2cccc3c2O[C@@H](CN(C)Cc2ccc(C(=O)Nc4ccccc4N)cc2)[C@H](C)CN([C@@H](C)CO)C3=O)cc1	?	2	nt	nt	nt	nt	nt
C[C@H]1CN([C@@H](C)CO)C(=O)c2cccc(NC(=O)Nc3cccc4ccccc34)c2O[C@@H]1CN(C)C(=O)Nc1ccccc1	-12	-1	81	nt	nt	nt	nt
CCCN1C[C@@H](C)[C@H](OC)CN(C)C(=O)c2cc(NC(=O)c3ccc4c(c3)OCO4)ccc2OC[C@H]1C	-47	0	-13	nt	nt	nt	nt
Cc1ccccc1NC(=O)C[C@H]1CC[C@H]2[C@@H](COc3ccc(NC(=O)NC(C)C)cc3C(=O)N2C)O1	14	2	nt	nt	nt	nt	nt
C[C@@H]1CCCCO[C@H](CN(C)C(=O)Cc2ccccc2)[C@H](C)CN([C@@H](C)CO)C(=O)c2cc(NC(=O)Nc3ccc(F)cc3)ccc2O1	-66	-3	100*	103*	10	-24	-34
C[C@H]1CCCCO[C@@H](CN(C)CC2CCCCC2)[C@@H](C)CN([C@@H](C)CO)C(=O)c2cc(NC(=O)Nc3ccc(F)cc3)ccc2O1	-85*	0	125*	101*	120*	60*	103*
C[C@H]1CN([C@@H](C)CO)C(=O)c2cc(C#CCc3ccccc3)cnc2O[C@H]1CN(C)Cc1ccccc1	-76	-1	nt	nt	nt	nt	nt
COc1ccc(S(=O)(=O)Nc2cccc3c2O[C@H](CN(C)Cc2ccc(C(=O)O)cc2)[C@@H](C)CN([C@@H](C)CO)C3=O)cc1	27	-1	-18	nt	nt	nt	nt
COc1ccc(S(=O)(=O)N(C)C[C@H]2Oc3cc(C#CC4CC4)ccc3S(=O)(=O)N([C@H](C)CO)C[C@H]2C)cc1	-61	-1	107*	108*	93	24	59*
C[C@@H]1CCCCO[C@@H](CN(C)C(=O)C2CCCCC2)[C@@H](C)CN([C@H](C)CO)C(=O)c2cc(NC(=O)C3CCCCC3)ccc2O1	-70	7	46	nt	nt	nt	nt
CC(C)C#Cc1ccc2c(c1)O[C@@H](CN(C)Cc1ccccc1)[C@H](C)CN([C@H](C)CO)S2(=O)=O	-66	11	93	nt	nt	nt	nt
COCC(=O)N1CCC2(CC1)CN(Cc1ccccc1Cl)[C@@H](CO)c1c2c2ccc(OC)cc2n1C	-28	nt	nt	nt	nt	nt	nt
C[C@H](CO)N1C[C@H](C)[C@H](CN(C)S(=O)(=O)c2ccccc2)OCCCC[C@H](C)Oc2ccc(NC(=O)Cc3ccccc3)cc2C1=O	-5	nt	nt	nt	nt	nt	nt
Cc1ccc(S(=O)(=O)N(C)C[C@H]2Oc3cc(C#CC4CCCC4)ccc3S(=O)(=O)N([C@@H](C)CO)C[C@@H]2C)cc1	-64	14	121*	97*	109*	30	44*
